From the supplement of paper PMC6897291 come the findings set out here.

The assay has as its system RIVA. As to the kind of experiment: growth inhibition by drug plus 177Lu-lilotomab satetraxetan (1 - RLU/untreated control) (fraction); higher = stronger inhibition. The note with it: 177Lu-lilotomab satetraxetan 0.5 ug/ml. As for the experimental part: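 RIVA (RI-1) ABC-DLBCL cells were pretreated or not for 18 h with 0.5 ug/ml 177Lu-lilotomab satetraxetan (600 MBq/mg), washed and seeded (3000 cells/well) on 384-well plates pre-printed with the Selleck Cambridge Cancer Compound library. Viability was read by RealTime-Glo luminescence on days 3-6 after seeding. Effect = 1 - RLU/mean RLU of the 48 untreated no-drug control wells per plate; Bliss score = (M-E)/(1-Fa).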

Where a name gives a salt, the structure may show the parent alone.

In the case of `CO[C@H]1/C=C\C=C(/C)C(=O)NC2=CC(=O)C(NCCN(C)C)=C(C[C@@H](C)C[C@H](OC)[C@H](O)[C@@H](C)/C=C(\C)[C@@H]1OC(N)=O)C2=O` [17-DMAG HCl (Alvespimycin)], the “growth inhibition by drug plus 177Lu-lilotomab satetraxetan” value (from here on “growth inhibition”) is, setting by setting: (10 nM, time (day): 3) 0.602; (10 nM, time (day): 4) 0.624; (10 nM, time (day): 5) 0.637; (10 nM, time (day): 6) 0.653; (100 nM, time (day): 3) 0.96; (100 nM, time (day): 4) 0.98. For the same molecule, the “growth inhibition” value turned out to be 0.982 (100 nM, time (day): 5) and 0.987 (100 nM, time (day): 6).

For the molecule `Cc1ccnc(NS(=O)(=O)c2ccc(NC(=O)Nc3ccc(S(=O)(=O)Nc4nccc(C)n4)cc3)cc2)n1`, the “growth inhibition” value runs as follows: (10 nM, time (day): 3) 0.581; (10 nM, time (day): 4) 0.617; (10 nM, time (day): 5) 0.633; (10 nM, time (day): 6) 0.636; (100 nM, time (day): 3) 0.492; (100 nM, time (day): 4) 0.533. Moreover, the “growth inhibition” value reads like this: (100 nM, time (day): 5) 0.541; (100 nM, time (day): 6) 0.545.

`O=C(CCc1ccc(O)cc1)c1c(O)cc(O)cc1O` [Phloretin (Dihydronaringenin)]: the “growth inhibition” value turned out to be 0.412 (10 nM, time (day): 3); 0.555 (10 nM, time (day): 4); 0.573 (10 nM, time (day): 5); 0.596 (10 nM, time (day): 6); 0.427 (100 nM, time (day): 3); 0.522 (100 nM, time (day): 4). The “growth inhibition” value reads like this: (100 nM, time (day): 5) 0.532; (100 nM, time (day): 6) 0.521.

Turning to `CS(=O)(=O)CCNCc1ccc(-c2ccc3ncnc(Nc4ccc(OCc5cccc(F)c5)c(Cl)c4)c3c2)o1` [Lapatinib Ditosylate (Tykerb)], the “growth inhibition” value turned out to be 0.649 (10 nM, time (day): 3); 0.657 (10 nM, time (day): 4); 0.672 (10 nM, time (day): 5); 0.674 (10 nM, time (day): 6); 0.379 (100 nM, time (day): 3); 0.475 (100 nM, time (day): 4). The “growth inhibition” value (100 nM, time (day): 5) was found to be 0.487 and the “growth inhibition” value (100 nM, time (day): 6) is 0.486.

Consider `CCNC(=O)c1noc(-c2cc(C(C)C)c(O)cc2O)c1-c1ccc(CN2CCOCC2)cc1`, for which the “growth inhibition” value was 0.398 (10 nM, time (day): 3); 0.414 (10 nM, time (day): 4); 0.469 (10 nM, time (day): 5); 0.516 (10 nM, time (day): 6); 0.982 (100 nM, time (day): 3); 0.988 (100 nM, time (day): 4). The “growth inhibition” value was 0.988 (100 nM, time (day): 5) and 0.988 (100 nM, time (day): 6).
